# Reference: PMC7862700, “An all-to-all approach to the identification of sequence-specific readers for epigenetic DNA modifications on cytosine”
# Experiments:
# Test in all cases: DAPPL (digital affinity profiling via proximity ligation, sequencing); 10 mM Tris-HCl pH 7.5, 50 mM NaCl, 1 mM DTT, 4% glycerol, room temperature, 30 min; GST-TFs on glutathione beads, 16-mer random dsDNA library, 0.1% formaldehyde crosslink after washing; high values mean tight binding
# FEV = biological target: T1, FEV (Homo sapiens, UniProt Q99581 1-238); details: protein: recombinant; tags: N-terminal GST; dsDNA, one strand shown
# T1 sequence: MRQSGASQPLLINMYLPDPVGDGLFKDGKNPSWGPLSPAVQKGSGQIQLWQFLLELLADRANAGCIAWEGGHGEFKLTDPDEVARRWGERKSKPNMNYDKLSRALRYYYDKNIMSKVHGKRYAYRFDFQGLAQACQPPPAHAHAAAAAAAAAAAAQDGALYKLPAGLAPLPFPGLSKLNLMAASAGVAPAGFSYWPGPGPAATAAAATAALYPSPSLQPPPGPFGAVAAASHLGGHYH
# Summary of the method: (§1)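 Human transcription factors fused to GST were expressed in yeast, captured on glutathione beads, given DNA barcodes and pooled with a GST-only negative control. Pools were incubated with 200 nmole of a 16-mer random double-stranded DNA library in Tris/NaCl/DTT/glycerol buffer at room temperature for 30 min. They were then washed, crosslinked with 0.1% formaldehyde, proximity-ligated (BsaI/T4 ligase, 1 h, 37 °C), PCR-amplified and sequenced on an Illumina NextSeq500. Binding signal is each 6-mer's read frequency for a factor divided by its frequency for the GST control.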
# ETV5 = ETV5 (Homo sapiens, UniProt P41161 1-510); details: protein: recombinant; tags: N-terminal GST; dsDNA, one strand shown
# Summary of the method: as §1
# HSF1 = HSF1 (Homo sapiens, UniProt Q00613 1-529); details: protein: recombinant; tags: N-terminal GST; chain copies: 3; dsDNA, one strand shown
# Summary of the method: as §1
# SPIC = biological target: T2, SPIC (Homo sapiens, UniProt Q8N5J4 1-248); details: protein: recombinant; tags: N-terminal GST; dsDNA, one strand shown
# T2 sequence: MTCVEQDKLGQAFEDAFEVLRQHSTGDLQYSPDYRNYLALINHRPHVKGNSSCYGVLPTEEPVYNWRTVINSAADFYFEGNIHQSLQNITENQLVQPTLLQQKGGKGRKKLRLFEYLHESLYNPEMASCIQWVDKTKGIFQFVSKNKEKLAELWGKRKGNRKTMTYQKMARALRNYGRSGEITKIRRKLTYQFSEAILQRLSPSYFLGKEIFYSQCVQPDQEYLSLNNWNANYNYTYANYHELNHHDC
# Summary of the method: as §1
# ELF4 = ELF4 (Homo sapiens, UniProt Q99607 1-663); details: protein: recombinant; tags: N-terminal GST; dsDNA, one strand shown
# Summary of the method: as §1
# ELK4 = biological target: T3, ELK4 (Homo sapiens, UniProt P28324-2 1-405); details: protein: recombinant; tags: N-terminal GST; dsDNA, one strand shown
# T3 sequence: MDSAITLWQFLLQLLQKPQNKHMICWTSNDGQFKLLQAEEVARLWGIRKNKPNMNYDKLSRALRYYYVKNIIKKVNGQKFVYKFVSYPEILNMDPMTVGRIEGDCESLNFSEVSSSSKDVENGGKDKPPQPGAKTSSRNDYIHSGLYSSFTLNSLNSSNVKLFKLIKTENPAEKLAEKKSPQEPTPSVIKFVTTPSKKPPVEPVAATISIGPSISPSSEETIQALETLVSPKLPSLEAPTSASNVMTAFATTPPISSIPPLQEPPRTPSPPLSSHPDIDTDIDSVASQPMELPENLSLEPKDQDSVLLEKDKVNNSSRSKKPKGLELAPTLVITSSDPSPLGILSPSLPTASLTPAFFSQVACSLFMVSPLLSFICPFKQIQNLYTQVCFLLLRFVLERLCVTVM
# Summary of the method: as §1
# ETV2 = biological target: T4, ETV2 (Homo sapiens, UniProt O00321 1-342); details: protein: recombinant; tags: N-terminal GST; dsDNA, one strand shown
# T4 sequence: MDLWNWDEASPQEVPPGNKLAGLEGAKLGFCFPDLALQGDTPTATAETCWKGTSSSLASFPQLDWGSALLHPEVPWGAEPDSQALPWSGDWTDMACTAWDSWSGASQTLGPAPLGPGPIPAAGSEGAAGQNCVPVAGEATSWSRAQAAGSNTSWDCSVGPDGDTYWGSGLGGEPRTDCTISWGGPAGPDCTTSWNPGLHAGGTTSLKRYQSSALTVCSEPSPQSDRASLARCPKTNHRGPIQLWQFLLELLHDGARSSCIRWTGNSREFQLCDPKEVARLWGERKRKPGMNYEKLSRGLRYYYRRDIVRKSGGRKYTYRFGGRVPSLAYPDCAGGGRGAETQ
# Summary of the method: as §1
# ELF3 = biological target: T5, ELF3 (Homo sapiens, UniProt P78545 1-371); details: protein: recombinant; tags: N-terminal GST; dsDNA, one strand shown
# T5 sequence: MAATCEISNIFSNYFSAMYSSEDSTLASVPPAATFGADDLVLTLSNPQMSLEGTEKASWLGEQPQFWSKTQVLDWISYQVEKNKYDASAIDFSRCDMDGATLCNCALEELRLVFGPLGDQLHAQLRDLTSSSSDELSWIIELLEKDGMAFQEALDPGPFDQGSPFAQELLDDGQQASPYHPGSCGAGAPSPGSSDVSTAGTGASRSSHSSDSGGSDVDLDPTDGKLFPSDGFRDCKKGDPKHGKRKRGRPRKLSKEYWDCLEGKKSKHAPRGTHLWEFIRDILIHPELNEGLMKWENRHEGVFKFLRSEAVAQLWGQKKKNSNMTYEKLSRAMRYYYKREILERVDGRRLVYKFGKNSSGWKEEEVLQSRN
# Summary of the method: as §1
# CRX = CRX (Homo sapiens, UniProt O43186 1-299); details: protein: recombinant; tags: N-terminal GST; dsDNA, one strand shown
# Summary of the method: as §1
# ETV1 = ETV1 (Homo sapiens, UniProt P50549 1-477); details: protein: recombinant; tags: N-terminal GST; dsDNA, one strand shown
# Summary of the method: as §1
# Sequence of HSF1 (Q00613 whole entry): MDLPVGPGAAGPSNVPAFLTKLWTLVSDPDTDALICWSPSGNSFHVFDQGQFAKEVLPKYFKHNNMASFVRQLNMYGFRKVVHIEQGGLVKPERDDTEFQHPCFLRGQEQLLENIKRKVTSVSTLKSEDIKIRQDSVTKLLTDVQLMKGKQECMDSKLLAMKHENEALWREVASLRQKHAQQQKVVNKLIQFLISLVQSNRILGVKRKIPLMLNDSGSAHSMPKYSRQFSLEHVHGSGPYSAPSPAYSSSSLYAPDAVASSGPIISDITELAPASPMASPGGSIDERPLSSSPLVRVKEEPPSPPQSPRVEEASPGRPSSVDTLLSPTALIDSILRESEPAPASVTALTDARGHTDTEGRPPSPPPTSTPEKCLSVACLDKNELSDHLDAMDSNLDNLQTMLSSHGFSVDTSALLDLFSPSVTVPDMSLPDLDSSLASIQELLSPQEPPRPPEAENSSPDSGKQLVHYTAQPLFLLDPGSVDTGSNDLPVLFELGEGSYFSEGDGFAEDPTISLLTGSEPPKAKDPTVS
# Sequence of ELF4 (Q99607 whole entry): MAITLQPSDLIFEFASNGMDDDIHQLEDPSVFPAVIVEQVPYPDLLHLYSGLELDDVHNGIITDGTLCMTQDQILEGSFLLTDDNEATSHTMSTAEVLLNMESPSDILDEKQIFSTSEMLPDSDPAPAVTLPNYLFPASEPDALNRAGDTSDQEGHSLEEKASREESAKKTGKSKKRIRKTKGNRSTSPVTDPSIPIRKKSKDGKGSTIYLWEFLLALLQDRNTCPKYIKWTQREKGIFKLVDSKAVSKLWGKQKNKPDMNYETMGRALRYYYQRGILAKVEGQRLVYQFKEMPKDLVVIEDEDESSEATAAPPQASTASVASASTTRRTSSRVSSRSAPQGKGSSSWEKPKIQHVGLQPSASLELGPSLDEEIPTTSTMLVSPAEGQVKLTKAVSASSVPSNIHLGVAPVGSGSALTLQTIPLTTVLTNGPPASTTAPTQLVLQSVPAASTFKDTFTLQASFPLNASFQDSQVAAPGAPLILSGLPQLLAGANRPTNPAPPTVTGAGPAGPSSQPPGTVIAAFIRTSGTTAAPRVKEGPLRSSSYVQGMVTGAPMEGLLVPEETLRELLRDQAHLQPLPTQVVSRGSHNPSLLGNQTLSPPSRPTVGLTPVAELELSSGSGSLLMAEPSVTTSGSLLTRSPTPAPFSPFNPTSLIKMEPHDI
# Sequence of ETV5 (P41161 whole entry): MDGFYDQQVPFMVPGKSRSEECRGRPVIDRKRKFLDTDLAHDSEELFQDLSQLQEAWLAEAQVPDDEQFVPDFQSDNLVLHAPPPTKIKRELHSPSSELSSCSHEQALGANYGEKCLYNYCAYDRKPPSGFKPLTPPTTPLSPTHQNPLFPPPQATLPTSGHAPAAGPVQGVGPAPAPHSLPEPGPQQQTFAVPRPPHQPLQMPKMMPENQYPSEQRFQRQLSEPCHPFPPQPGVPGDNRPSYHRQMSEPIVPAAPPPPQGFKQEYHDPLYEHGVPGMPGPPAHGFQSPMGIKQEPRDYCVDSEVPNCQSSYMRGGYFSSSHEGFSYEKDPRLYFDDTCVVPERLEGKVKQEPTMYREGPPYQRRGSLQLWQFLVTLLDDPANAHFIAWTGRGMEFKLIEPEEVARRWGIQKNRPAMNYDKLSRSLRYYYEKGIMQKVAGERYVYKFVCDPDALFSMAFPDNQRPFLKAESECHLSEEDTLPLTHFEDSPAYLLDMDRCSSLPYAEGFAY
# Sequence of CRX (O43186 whole entry): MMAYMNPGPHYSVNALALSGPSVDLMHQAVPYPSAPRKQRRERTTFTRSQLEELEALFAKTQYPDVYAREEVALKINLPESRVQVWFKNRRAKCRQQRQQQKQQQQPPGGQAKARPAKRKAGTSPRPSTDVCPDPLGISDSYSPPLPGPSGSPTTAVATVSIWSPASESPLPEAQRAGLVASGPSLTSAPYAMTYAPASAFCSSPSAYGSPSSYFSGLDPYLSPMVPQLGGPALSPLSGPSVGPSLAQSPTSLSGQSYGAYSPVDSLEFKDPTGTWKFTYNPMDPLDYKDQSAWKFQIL
# Sequence of ETV1 (P50549 whole entry): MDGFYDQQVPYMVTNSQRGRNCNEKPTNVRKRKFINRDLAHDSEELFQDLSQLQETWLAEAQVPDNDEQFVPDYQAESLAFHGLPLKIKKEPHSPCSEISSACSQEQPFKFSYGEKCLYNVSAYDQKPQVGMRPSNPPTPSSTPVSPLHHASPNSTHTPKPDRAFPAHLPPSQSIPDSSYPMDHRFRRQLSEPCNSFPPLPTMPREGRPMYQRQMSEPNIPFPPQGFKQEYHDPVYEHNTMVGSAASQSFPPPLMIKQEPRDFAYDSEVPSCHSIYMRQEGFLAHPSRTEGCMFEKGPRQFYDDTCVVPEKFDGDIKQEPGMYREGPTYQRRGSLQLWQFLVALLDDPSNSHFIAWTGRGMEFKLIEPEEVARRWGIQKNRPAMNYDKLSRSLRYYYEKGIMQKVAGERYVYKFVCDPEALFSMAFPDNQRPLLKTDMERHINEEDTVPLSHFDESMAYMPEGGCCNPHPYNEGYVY
sequence,measurement,setting,value
TAGTTC,binding signal,FEV,"1.28 fold enrichment (6-mer frequency, TF over GST control)"
same,binding signal,ETV5,"1.41 fold enrichment (6-mer frequency, TF over GST control)"
same,binding signal,HSF1,"1.45 fold enrichment (6-mer frequency, TF over GST control)"
same,binding signal,SPIC,"1.47 fold enrichment (6-mer frequency, TF over GST control)"
same,binding signal,ELF4,"1.43 fold enrichment (6-mer frequency, TF over GST control)"
same,binding signal,ELK4,"1.49 fold enrichment (6-mer frequency, TF over GST control)"
same,binding signal,ETV2,"1.4 fold enrichment (6-mer frequency, TF over GST control)"
same,binding signal,ELF3,"1.49 fold enrichment (6-mer frequency, TF over GST control)"
same,binding signal,CRX,"1.23 fold enrichment (6-mer frequency, TF over GST control)"
same,binding signal,ETV1,"1.4 fold enrichment (6-mer frequency, TF over GST control)"
